From PubChem BioAssay (NCI) come the findings set out here.

Experiment in all cases: NCI-60 one-dose screen, 48 h (100 = growth as untreated, 0 = no growth, -100 = all killed)
Conditions in all cases: 10 µM unless noted

In assay [1] the test system is SK-MEL-2 melanoma.
Assay [2] has as its system EKVX NSCLC.
The test system of assay [3] is SN12C renal.
The test system of assay [4] is UO-31 renal.
For assay [5], the system named is TK-10 renal.
Assay [6] relates to ACHN renal.
Assay [7] deals with A498 renal.
Assay [8] has as its system MOLT-4 leukemia.
The test system of assay [9] is SR leukemia.
Assay [10] relates to RPMI-8226 leukemia.
For assay [11], the system named is OVCAR-8 ovarian.
Assay [12] deals with OVCAR-5 ovarian.
Assay [13] relates to OVCAR-4 ovarian.
In assay [14] the test system is SK-OV-3 ovarian.
Assay [15] has as its system IGROV1 ovarian.
The subject of assay [16] is OVCAR-3 ovarian.
The test system of assay [17] is HS 578T breast.
Assay [18] deals with CCRF-CEM leukemia.
Assay [19] deals with NCI/ADR-RES ovarian.
Assay [20] has as its system CAKI-1 renal.

The panel holds about 83,000 compounds, 20% with a hit somewhere; the sample as a whole holds those more often.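 Single-dose data. Exposure time 48 hours. Values below 10 considered active.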 Values without a mark were called inactive. Calls of active or inactive are those of the source.

For `O=[N+]([O-])c1cccc(-c2nnc3c(/C=C/c4ccc(F)cc4)nc4ccccc4n23)c1`, the growth is 97.7% in assay [1]; 96.2% in assay [2]; 88% in assay [3]; 78.3% in [4]; 121% in [5]; 93.8% in assay [6]. Further, the growth is 102% in assay [7]; 90.7% in assay [8]; 85.2% in assay [9]; 102% in assay [10]; 85.2% in assay [11]; 108% in [12]. In addition, the growth was 73.7% in [13]; 101% in assay [14]; 109% in assay [15]; 116% in [16]; 47.9% in [17].

Take `Cc1cc(C(NC(=O)C2CC3(CC(Nc4cccc5c4C(=O)N(C4CCC(=O)NC4=O)C5=O)C3)C2)c2ccc3c(c2)OC(F)(F)O3)c(O)c2ncccc12` (configuration not stated): the growth in assay [1] is -4.6% (active); in [2] it was 6.4% (active); in [3], 14.1%; in assay [4], -5.11% (active); in assay [5] it was 36.1%; in assay [6], 5.49% (active). Further, the growth is 115% in [7]; -7.69% (active) in assay [18]; 4.24% (active) in assay [8]; 10.6% in assay [9]; 15% in assay [10]; 4.53% (active) in assay [11]. The growth is 35.1% in [12]; 35% in assay [13]; -4.52% (active) in [14]; 6% (active) in assay [15]; 16.1% in assay [16]; 29.3% in assay [17]. In addition, the growth in assay [19] is 12.2%.

Turning to `COc1c(B(O)O)cc(F)cc1-c1nc2c(F)cc3[nH]ncc3c2c2c1CCCC2`, the growth in assay [1] was 46.8%; in [2], 13.5%; in [3] it was 17.2%; in [4], 3.57% (active); in assay [5] it was 21.3%; in assay [6], 4.28% (active). The growth in [20] was 0.122% (active); in assay [7], -30.7% (active); in [8], 17%; in assay [9], 33%; in assay [11], 10.2%; in assay [12] it was 15.9%. Moreover, the growth in assay [13] was 39.4%; in [14] it was 25.1%; in assay [15], 14.6%; in [17], 11.4%.

Take `COc1ccc2[nH]c(O)c(N=Nc3nc(-c4ccc(Br)cc4)cs3)c2c1`: the growth was 21.1% in assay [1]; 6.08% (active) in assay [2]; -46.4% (active) in assay [3]; 0.841% (active) in [4]; 33.4% in assay [5]; -64.2% (active) in [6]. Also, the growth in assay [7] is -78% (active); in assay [18], 14.7%; in assay [8], -17.7% (active); in [9], 19.3%; in assay [10] it was 16.3%; in [11], -23.7% (active). The growth in assay [12] is 31.4%; in assay [13], -69.6% (active); in assay [14] it was -35.3% (active); in assay [15] it was 30.6%; in assay [16], -71.3% (active); in assay [17], 29.3%. The growth in assay [19] was -24.6% (active).

Consider `COC(=O)c1c(C(=O)OC)c2ccc3c4ccccc4ccc3n2c1C(=O)C(C)Br` (configuration not stated), for which the growth in assay [1] was 26.9%; in assay [2], 86.5%; in assay [3], 35.7%; in [4], 45%; in [5], 58.1%; in [6], 43.9%. The growth in assay [7] is 87.2%; in assay [18], -4.34% (active); in assay [8], 0.188% (active); in [9] it was 3.43% (active); in assay [11] it was 15.6%; in [12], 75.7%. For the same molecule, the growth in assay [13] was 41.4%; in assay [14], 81.9%; in assay [15], 42.2%; in assay [16], 16.7%; in assay [17] it was 65.6%; in assay [19], 37.5%.

Consider `CCN(C(=O)CN1C(=O)/C(=C/c2ccco2)SC1=S)C1CCS(=O)(=O)C1` (configuration not stated), for which the growth is 99.2% in assay [1]; 98% in assay [2]; 106% in assay [3]; 83.6% in [4]; 121% in [5]; 114% in assay [6]. For the same molecule, the growth is 105% in [7]; 105% in assay [18]; 103% in assay [8]; 87.5% in assay [9]; 101% in assay [10]; 101% in assay [11]. Moreover, the growth is 111% in [12]; 94.2% in [13]; 101% in assay [14]; 111% in [15]; 118% in assay [17]; 93.6% in [19].

On to `COc1ccc(Nc2nnc(-c3c[nH]c4ccccc34)o2)cc1`, for which the growth in assay [1] is 92%; in [2], 68%; in assay [3], 58.6%; in assay [4], 62.6%; in [5], 135%; in [6] it was 89.6%. In addition, the growth in assay [7] is 130%; in [18], 7.79% (active); in assay [8], 40.3%; in [9], 70.5%; in assay [11] it was 86.2%; in assay [12], 103%. In addition, the growth was 85.3% in assay [13]; 74.2% in assay [14]; 60.9% in [15]; 94.4% in [16]; 81.2% in [17]; 73.8% in assay [19].

Turning to `COc1ccc(-n2c(NC(=O)N3CCN(C)CC3)c(C#N)c3ccccc32)cc1`, the growth in assay [1] is 72.9%; in assay [2] it was 12.3%; in assay [3], 23%; in assay [4], -15.6% (active); in assay [5], 12.4%; in assay [6] it was 21.9%. Besides, the growth in assay [20] was 15%; in assay [7], 139%; in [8] it was 43.9%; in assay [9], 31.5%; in [10] it was 41.6%; in [11], 66.8%. In addition, the growth was 55.1% in assay [12]; 43.3% in assay [13]; 55% in assay [14]; 34.2% in assay [15]; 42.6% in assay [16]; 27.3% in [17]. Also, the growth in assay [19] was 59.5%.

In the case of `CS(=O)(=O)Nc1cc(-c2ccc3ncnc(N4CCc5cc(F)c(Cl)cc54)c3c2)cnc1Cl`, the growth in [1] is -31.6% (active); in assay [2], -23% (active); in assay [3], 19.3%; in assay [4], 5.68% (active); in [5] it was -1.98% (active); in assay [6], 9.43% (active). For the same molecule, the growth in assay [20] was -8.1% (active); in [7], -36.5% (active); in [8] it was -47.4% (active); in [9] it was -31.9% (active); in [10], -9.06% (active); in [11], 13.3%. Further, the growth in [12] is 11.1%; in assay [14], -17.5% (active); in assay [15], -33.7% (active); in assay [16] it was -22.6% (active); in [17] it was -31.8% (active); in [19] it was 12.1%.
